“And” between values parts separate entries of the source, which are not always exact repeats. Identical values can stand only once. Hit rate of the full screen: of about 2,000 compounds, about 100 (5%) were called active. Rule as the data show it: active = z-score above about 2; inactive = the rest. Shown is part of a subset that was picked to be rich in actives. Where a structure was tested more than once in an assay, its records may differ in their call.
Assay: modulators of mitochondrial supercomplex assembly, cell-based, luminescence, Hoechst nuclei count (AID 1645838);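 also: control cybrid cells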;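 as to z-score: higher means more mitochondrial supercomplex formation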
Settings: Cells, luminescence/Hoechst cell count ratio, supercomplex reporter; for z-score: stronger effect = higher value; for cell count: measured here: cell number, Hoechst nuclei count
[1] = library stock concentration (final well concentration not given) 46 uM
[2] = library stock concentration (final well concentration not given) 278 uM
[3] = library stock concentration (final well concentration not given) 80 uM
[4] = library stock concentration (final well concentration not given) 400 uM
[5] = library stock concentration (final well concentration not given) 2 mM
[6] = library stock concentration (final well concentration not given) 10 mM
[7] = library stock concentration (final well concentration not given) 1.67 mM

**Q.** For `Cc1nc(Nc2n[nH]c3c2CN(C(=O)NC(CN(C)C)c2ccccc2)C3(C)C)c2sccc2n1` (centres undefined), which outcome (library stock 1.67 mM) is on record?
**A.** inactive; censored for cell count

**Q.** And the outcome (library stock 10 mM)?
**A.** inactive; censored for cell count

**Q.** And the z-score [1]?
**A.** 0.353 (inactive)

**Q.** What about the z-score [2] of the same compound?
**A.** 1.68 (inactive)

**Q.** What about the cell count [1] of the same compound?
**A.** 4470

**Q.** And the cell count [2]?
**A.** 2250

**Q.** With `Cc1cccc(Nc2nc(-c3ccncc3)cs2)c1` as the compound, how does the z-score read?
**A.** -0.555 (inactive)

**Q.** And the cell count?
**A.** 5440

**Q.** For `Oc1ccc(Nc2nc(-c3ccc(Cl)cc3)cs2)cc1`, which z-score is on record?
**A.** -0.695 (inactive)

**Q.** And the z-score [3]?
**A.** 0.00338 (inactive)

**Q.** What about the z-score [4] of the same compound?
**A.** -0.177 (inactive)

**Q.** And the z-score [5]?
**A.** -0.154 (inactive)

**Q.** And the z-score [6]?
**A.** 1.99 (active)

**Q.** What about the cell count of the same compound?
**A.** 4930

**Q.** What about the cell count [3] of the same compound?
**A.** 5690

**Q.** And the cell count [4]?
**A.** 5570

**Q.** What about the cell count [5] of the same compound?
**A.** 5530

**Q.** And the cell count [6]?
**A.** 2610

**Q.** Which results are given for `COc1cccc(OC)c1-c1ccc(CC(NC(=O)c2c(Cl)cccc2Cl)C(=O)O)cc1` (centres undefined)?
**A.** z-score [1]: -0.0712 (inactive); z-score [2]: -0.126 (inactive); z-score [7]: -0.192 (inactive); z-score [6]: -0.205 (inactive); cell count [1]: 5760; cell count [2]: 5740; cell count [7]: 5820; cell count [6]: 5840

**Q.** With `CCCCCCCCCCCCCCCC(=O)OC[C@@H](O)COP(=O)([O-])OCC[N+](C)(C)C` as the compound, how does the outcome read?
**A.** inactive; censored for cell count

**Q.** What does the source list for `COc1cc2ncnc(Nc3ccc(F)c(Cl)c3)c2cc1OCCCN1CCOCC1`?
**A.** z-score [3]: 0.183 (inactive); z-score [4]: 0.0655 (inactive); z-score [5]: 0.641 (inactive); z-score [6]: 1.23 (inactive); cell count [3]: 5740; cell count [4]: 5370; cell count [5]: 5790; cell count [6]: 4940

**Q.** Which z-score [1] does the source give for `COc1cc2c(Oc3ccc4[nH]c(C)cc4c3F)ncnc2cc1OCCCN1CCCC1` here?
**A.** -0.259 (inactive)

**Q.** And the z-score [2]?
**A.** -0.207 (inactive)

**Q.** What about the z-score [7] of the same compound?
**A.** -0.199 (inactive)

**Q.** What about the z-score [6] of the same compound?
**A.** 0.419 (inactive)

**Q.** What about the cell count [1] of the same compound?
**A.** 4900

**Q.** And the cell count [2]?
**A.** 4920

**Q.** And the cell count [7]?
**A.** 4790

**Q.** And the cell count [6]?
**A.** 3820

**Q.** Which results are given for `COc1cc(Nc2c(C#N)cnc3cc(OCCCN4CCN(C)CC4)c(OC)cc23)c(Cl)cc1Cl`?
**A.** outcome (library stock 10 mM): inactive; censored for cell count; z-score [1]: -0.0511 (inactive); z-score [2]: 0.0803 (inactive); z-score [7]: 2.12 (active); cell count [1]: 5680; cell count [2]: 5890; cell count [7]: 3280

**Q.** Which z-score [3] does the source give for `CC1CN(Cc2ccccc2)CC1c1nc2c(cnn2C2CCOCC2)c(=O)[nH]1` (centres undefined) here?
**A.** -0.245 (inactive)

**Q.** And the z-score [4]?
**A.** -0.201 (inactive)

**Q.** What about the z-score [5] of the same compound?
**A.** -0.281 (inactive)

**Q.** What about the z-score [6] of the same compound?
**A.** -0.05 (inactive)

**Q.** And the cell count [3]?
**A.** 6480

**Q.** What about the cell count [4] of the same compound?
**A.** 6460

**Q.** And the cell count [5]?
**A.** 6500

**Q.** And the cell count [6]?
**A.** 5630

**Q.** Which z-score does the source give for `CCCCCOc1ccccc1C(O)CC#CCCCC(=O)OC` (centres undefined) here?
**A.** -0.738 (inactive)

**Q.** And the cell count?
**A.** 4890

**Q.** With `COc1cc(C)c(Sc2cnc(NC(=O)c3ccc(CNC(C)C(C)C)cc3)s2)cc1C(=O)N1CCN(C(C)=O)CC1` (centres undefined) as the compound, how does the outcome (library stock 10 mM) read?
**A.** inactive; censored for cell count

**Q.** And the z-score [3]?
**A.** -0.488 (inactive)

**Q.** And the z-score [4]?
**A.** -0.307 (inactive)

**Q.** And the z-score [5]?
**A.** 0.194 (inactive)

**Q.** What about the cell count [3] of the same compound?
**A.** 4600

**Q.** And the cell count [4]?
**A.** 4380

**Q.** And the cell count [5]?
**A.** 4120

**Q.** With `CC(CSC(=O)c1ccccc1)C(=O)N1CC(Sc2ccccc2)CC1C(=O)O` (centres undefined) as the compound, how does the z-score [3] read?
**A.** -0.846 (inactive)

**Q.** What about the z-score [4] of the same compound?
**A.** -0.854 (inactive)

**Q.** And the z-score [5]?
**A.** -0.642 (inactive)

**Q.** And the z-score [6]?
**A.** -0.914 (inactive)

**Q.** And the cell count [3]?
**A.** 6770

**Q.** And the cell count [4]?
**A.** 5990

**Q.** And the cell count [5]?
**A.** 6700

**Q.** What about the cell count [6] of the same compound?
**A.** 6110

**Q.** Which results are given for `CCCCC[C@H](O)/C=C/[C@@H]1[C@@H](C/C=C\CCCC(=O)N(CC)CC)[C@@H](O)C[C@H]1O`?
**A.** z-score: -1.04 (inactive); cell count: 5830

**Q.** For `NC(=O)c1noc(C(CCCC2CCCCC2)CC(=O)NO)n1` (centres undefined), which z-score [1] is on record?
**A.** -0.365 (inactive)

**Q.** What about the z-score [2] of the same compound?
**A.** -0.421 (inactive)

**Q.** What about the z-score [7] of the same compound?
**A.** -0.0342 (inactive)

**Q.** What about the z-score [6] of the same compound?
**A.** 2.42 (active)

**Q.** And the cell count [1]?
**A.** 6320

**Q.** What about the cell count [2] of the same compound?
**A.** 6380

**Q.** And the cell count [7]?
**A.** 5390

**Q.** And the cell count [6]?
**A.** 2560

**Q.** What does the source list for `C=C1C(=O)O[C@H](CCCCCCCC)[C@H]1C(=O)O`?
**A.** z-score: -0.4 (inactive); cell count: 5960

**Q.** What does the source list for `CCCCC/C=C\CCCCCCCCCCCCC(=O)O`?
**A.** z-score: -0.87 (inactive); cell count: 5480

**Q.** What does the source list for `COc1ccc(CCCOC(Cn2ccnc2)c2ccc(OC)cc2)cc1` (centres undefined)?
**A.** z-score: 0.304 (inactive); cell count: 4930

**Q.** Which z-score does the source give for `CN(C)CCCCCCOc1ccc(-n2ccnc2)cc1` here?
**A.** 2.07 (active) and 0.161 (inactive)

**Q.** And the cell count?
**A.** 4900 and 5850

**Q.** Which z-score [1] does the source give for `NC(=O)C(c1ccccc1)(c1ccc(F)cc1)c1ccc(F)cc1` here?
**A.** -0.117 (inactive)

**Q.** What about the z-score [2] of the same compound?
**A.** 0.34 (inactive)

**Q.** What about the z-score [7] of the same compound?
**A.** -0.0437 (inactive)

**Q.** What about the z-score [6] of the same compound?
**A.** 0.799 (inactive)

**Q.** And the cell count [1]?
**A.** 6820

**Q.** What about the cell count [2] of the same compound?
**A.** 6540

**Q.** What about the cell count [7] of the same compound?
**A.** 6770

**Q.** What about the cell count [6] of the same compound?
**A.** 6720

**Q.** What does the source list for `O=C1C(Nc2ccccc2)=CC(=O)c2ncccc21`?
**A.** z-score: 0.666 (inactive); cell count: 3000

**Q.** For `O=C(NNS(=O)(=O)c1ccccc1C(F)(F)F)c1cc2cc(Cl)ccc2o1`, which z-score [1] is on record?
**A.** -0.12 (inactive)

**Q.** And the z-score [2]?
**A.** -0.121 (inactive)

**Q.** And the z-score [7]?
**A.** -0.307 (inactive)

**Q.** What about the z-score [6] of the same compound?
**A.** -0.0108 (inactive)

**Q.** And the cell count [1]?
**A.** 7080

**Q.** What about the cell count [2] of the same compound?
**A.** 6790

**Q.** And the cell count [7]?
**A.** 7310

**Q.** What about the cell count [6] of the same compound?
**A.** 6850

**Q.** Which results are given for `CC=C(C)C(=O)OC1C(C)=C[C@]23C(=O)C(C=C(CO)C(O)[C@]12O)C1C(CC3C)C1(C)C` (some centres undefined)?
**A.** z-score [1]: 1.37 (inactive); z-score [2]: 1.94 (inactive); z-score [7]: 1.83 (inactive); z-score [6]: 1.83 (inactive); cell count [1]: 6280; cell count [2]: 6170; cell count [7]: 6240; cell count [6]: 5670
